Assay outcomes deposited in PubChem BioAssay by National Center for Advancing Translational Sciences (NCATS).
Sampled rows, rich in hits. Any-hit rate of the full collection: about 2.3%.
Akt phos inh: Akt phosphorylation inhibition; Neuro2A IGF-stimulated pAkt S473 HTRF, 20 min; hits give low values; activity change, % for hits at 50 µM; 360,000 compounds, 0.32% hits; AID 651550; in the data active means activity change below about -80%; inconclusive means mostly about -51% to -80%
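Neuro2A cells in DMEM with 0.5% FBS, overnight at 37 deg C, given compound at single 50 µM final, then IGF (6 nM final) for 20 min at 37 deg C. Lysed; phospho-Akt Ser473 by HTRF after 24 h, 665/615 ratio.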
FUS suppressor: FUS proteinopathy suppression in yeast | S. cerevisiae FUS-expressing, growth rescue, OD600, 24 h | Potency, µM (titrated, usually from 76.6 µM), hits mostly activators | 390,000 compounds, 0.24% hits | AID 1347120; further: nearly all actives have a fitted effect of over 55% in size
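Quantitative HTS measuring growth restoration of FUS-toxic yeast. Galactose-induced cells (OD 0.005) were exposed 24hr at 30C to compounds at several concentrations, then absorbance at 600 nm was recorded.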
TDP-43 yeast inh: rescues yeast growth from TDP-43 toxicity | TDP-43 expressing yeast growth rescue, BacTiter-Glo, 24 h | Potency, µM (top dose mostly 46.1 µM), usual class: activators | 410,000 compounds, 1.8% hits | AID 652104; further: nearly all actives have a fitted effect of over 50% in size
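In this qHTS, compounds that restore growth of yeast expressing TDP-43 appear as activators. Cells (OD600=0.02, galactose medium, raffinose-pregrown) are incubated with compound 24 hr at 30 deg C and growth is quantified by BacTiter-Glo.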
Abeta rescue: restores growth of yeast expressing A-beta42 peptide; 410,000 compounds, 0.063% hits; Potency, µM (highest dose often 46.1 µM), usual class: activators; yeast expressing A-beta42, growth rescue, OD600, 48 h; response scale: 0% DMSO, 100% iron-clioquinol control; further: nearly all actives have a fitted effect of over 55% in size
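Yeast A-beta toxicity model in growth medium with pinned compounds, 48 h at 30 C; growth read as absorbance at 600 nm. Normalized to FeCl3/clioquinol equimolar mix (positive) and DMSO (negative).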
aSyn rescue: rescues yeast growth from alpha-synuclein toxicity. Yeast expressing alpha-synuclein, growth rescue, BacTiter-Glo, 24 h. Potency, µM (top dose mostly 46.1 µM), actives largely listed as activators. 370,000 compounds, 0.14% hits. AID 652106; further: nearly all actives have a fitted effect of over 65% in size
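Readout is rescue of growth in alpha-synuclein-expressing yeast, so inhibitors of toxicity appear as activators. Growth after 24 hr at 30 deg C in galactose medium is quantified by luminescence.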
A number is an active result; – = inactive; ? = inconclusive; · = no result given. Unless noted, the call rests on the fitted dose curve; in most records, active means well fitted curve in the direction sought with a large enough effect; inconclusive means small, poorly fitted or top-dose-only effect, or another doubt; inactive means no such curve, though single readings can be large; an effect the other way counts as inactive or inconclusive.

SMILES | Akt phos inh | FUS suppressor | TDP-43 yeast inh | Abeta rescue | aSyn rescue
COc1cccc2c1C(=O)c1c(O)c3c(c(O)c1C2=O)C[C@](O)(C(C)=O)C[C@H]3O[C@@H]1C[C@@H](N)[C@@H](O)[C@@H](C)O1 | – | – | – | – | 11µM
O=C(CSc1ccc(-c2ccccn2)nn1)N1CCCc2ccccc21 | – | – | – | – | –
CNC(=S)N1CCN(c2nc(-c3ccc(F)cc3)cs2)CC1 | – | – | – | – | –
Cc1cccc(C(=O)O/N=C(\N)c2ccc(Br)cc2)c1 | – | – | 6.31µM | – | –
Cc1ccccc1OCC(=O)NNC(=O)c1ccc(-c2ccccc2)cc1 | -82.6% | ? | – | – | –
CCN(C(=O)C1CCCN(c2ncnc3c2nc2n3CCCCC2)C1)c1cccc(C)c1 (centres undefined) | · | – | 14µM | – | ·
Fc1cccc(Cl)c1C1SCc2nc3ccccc3n21 (centres undefined) | – | – | 13µM | – | –
COc1ccc(C(=O)NC(=S)NNC(=O)c2cnccn2)cc1OC | – | · | – | – | –
COc1ccc(NC(=O)NCc2cccn2C)c(OC)c1 | – | 28.2µM | – | – | –
O=c1c2oc3ccccc3c2n(Cc2ccc(Cl)cc2)c(=O)n1Cc1ccccc1 | · | – | – | – | ·
Cc1ccc(Cl)cc1NC(=O)C(NS(=O)(=O)c1cccc2nsnc12)c1ccccc1 (centres undefined) | · | ? | – | – | ·
O=C(COc1ccccc1)Nc1nnc(-c2ccco2)o1 | – | – | ? | – | –
Cc1ccc(NC(=O)N2CC3CCCN3c3ccccc32)cc1C (centres undefined) | · | – | 20µM | – | ·
O=C(Nc1nc(-c2ccccc2)c(-c2ccccc2)o1)c1ccc(F)cc1 | – | – | ? | 11.2µM | ?
O=C1Nc2ccc(Br)cc2/C1=C/C1CC=CCC1 (centres undefined) | – | – | 20µM | – | –
Cc1nnc(NC(=O)c2ccc(S(=O)(=O)N(C)Cc3ccccc3)cc2)o1 | – | – | 17.8µM | ? | ?
N/C(=N\OC(=O)c1cccc(Br)c1)c1ccccc1 | – | – | 12.6µM | – | –
COc1cc2c(cc1OC)/C(=C/c1ccc(Cl)cc1)C(=O)OC2 | – | – | 22.4µM | – | –
Cc1ccc(/C=C/c2onc(C)c2S(=O)(=O)N2CCC(C(=O)N(CCC(C)C)Cc3ccco3)CC2)cc1 | · | – | – | – | ·
O=C(Cc1ccc([N+](=O)[O-])cc1)c1ccc(O)cc1O | – | – | 16µM | – | –
COc1ccccc1C(=O)O/N=C(\N)c1ccc(Cl)cc1 | – | – | 14.1µM | – | –
Cc1ccc(C)c(-c2nnc(NC(=O)CCS(=O)(=O)c3ccccc3)o2)c1 | – | – | – | – | –
CCn1nc(C(=O)Nc2cccc3ccccc23)c(Cl)c1Cl | – | – | 15.8µM | – | –
CC(=O)c1ccc(NC(=O)CSC2=Nc3ccccc3N=C(c3ccc(F)cc3)C2)cc1 | · | – | – | – | ·
Cc1ccc(-c2nc3sc(CCNC(=O)c4ccc(Br)o4)c(C)n3n2)cc1 | · | ? | 18µM | – | ·
SMILES | Akt phos inh | FUS suppressor | TDP-43 yeast inh | Abeta rescue | aSyn rescue
Cc1cc(-c2csc(N)n2)c(C)n1Cc1ccco1 | – | 28µM | – | – | –
Cc1ccccc1OCC(=O)NCC(=O)OCC(=O)c1ccc(-c2ccccc2)cc1 | · | · | · | · | –
Cc1ccc(OCCCCn2c(CCNC(=O)C3CCCCC3)nc3ccccc32)cc1 | · | · | · | · | –
COc1ccc(CN2C(=O)[C@@H]3C(c4ccccc4Cl)=NO[C@@H]3C2=O)cc1 | – | – | ? | – | –
S=C(NCc1ccc(Cl)cc1)Nc1ccccc1 | – | – | ? | 12.6µM | –
COc1cccc(C(=O)NCCc2csc(-c3cccc(F)c3)n2)c1OC | · | – | ? | – | ·
COc1ccccc1CNC(=O)CSCc1nc(-c2ccc(OC)c(OC)c2)oc1C | · | – | – | – | ·
CC(=O)Nc1ccc(C=CC=Cc2cccc([N+](=O)[O-])c2)cc1 | – | · | 14µM | – | –
Fc1ccccc1NC(=S)NCCc1cccc(Cl)c1 | – | – | ? | 22.4µM | –
CCOC(=O)C1=C(COC(=O)c2sccc2C)NC(=O)NC1C (centres undefined) | – | – | – | – | –
Cc1[nH]c2ccccc2c1C(C[N+](=O)[O-])c1cccs1 (centres undefined) | – | – | ? | – | –
CCCCCCN1C[C@H](n2cc(COC(=O)c3ccccc3)nn2)[C@@H](O)C[C@@H]1c1ccccc1 | – | – | – | – | –
OCC1OC(n2cnc3c(=S)nc[nH]c32)C(O)C1O (centres undefined) | · | · | · | · | –
COC(=O)[C@]12C[C@H](CC(=O)NCc3cccc(C(F)(F)F)c3)C(=O)N(Cc3ccco3)C1=C[C@H](C(C)(C)C)O[C@@H]2C | · | – | · | · | ·
O=C(Nc1ccc(F)c(Cl)c1)c1cc(C2CCCN(C(=O)C3CC3)C2)on1 (centres undefined) | – | – | 25µM | – | –
CCCS(=O)(=O)NCCc1sc2nc(-c3ccc(F)cc3)nn2c1C | · | – | – | – | ·
Cc1onc(-c2c(Cl)cccc2Cl)c1C(O)c1ccc(F)cc1 (centres undefined) | – | – | ? | – | ?
Cc1ccc(-n2c(SCc3nc(-c4ccccc4C)no3)nnc2-c2ccncc2)cc1C | · | – | 31.6µM | – | ·
CCOc1cc(N(CC)CC)ccc1/C=C(/C#N)c1nc2ccccc2[nH]1 | – | ? | 7.1µM | – | –
O=[N+]([O-])c1ccc(CNc2ccc(Cl)cc2)s1 | – | – | ? | ? | –
CCOC(=O)c1ccc(N=C2SC(C(=O)Nc3ccccc3)CC(=O)N2C)cc1 (centres undefined) | · | – | – | – | ·
c1cnc(SCCOc2cccc3ccccc23)nc1 | – | – | 11.2µM | – | –
COc1ccc2[nH]c3c(Cl)ncnc3c2c1 | – | · | 12.6µM | – | –
CC(C)(C)C(=O)NC(=S)Nc1ccc(C(F)(F)F)cc1 | – | – | – | 12.6µM | –
NS(=O)(=O)c1ccc(NC(=O)c2nc(S(=O)(=O)Cc3ccccc3F)ncc2Cl)cc1 | · | · | · | · | –
SMILES | Akt phos inh | FUS suppressor | TDP-43 yeast inh | Abeta rescue | aSyn rescue
COc1cc(-n2c(C)nc3cc(C(=O)N4CCOCC4)ccc32)cc(OC)c1OC | -113.7% | – | – | – | –
Cc1[nH]c2ccccc2c1C(c1ccccc1)c1ccc(Cl)s1 (centres undefined) | · | – | 35µM | ? | ·
Cc1cc(SCC(=O)OCC(=O)NCC2CCCO2)c(C)cc1Br (centres undefined) | – | – | 25µM | – | –
Cc1ccc(S(=O)(=O)Nc2cccc(-c3ccc(N4CCCCC4)nn3)c2)s1 | · | – | – | – | ·
CC(C)Cn1c(C(C)C)nc([N+](=O)[O-])c1Sc1ccc(Cl)cn1 | – | – | – | – | –
CCCCNC(=O)c1ccc2nc(-c3cccs3)c(-c3cccs3)nc2c1 | · | · | · | · | –
Cc1ccc(NC(=O)CC(c2ccc(F)cc2)N2Cc3ccccc3C2=O)cc1C (centres undefined) | · | – | – | – | ·
Cc1cnc(C=NNC(N)=S)c2cccc(N)c12 | – | · | – | – | –
CCC(=O)N1CCc2cc(Br)cc(S(=O)(=O)N3CCC(C(=O)Nc4ccccc4CC)CC3)c21 | · | – | – | – | ·
CCOC(=O)C1=C(C)OC(N)=C(C#N)C1C1CCCCC1 (centres undefined) | -118% | – | – | – | –
COc1ccccc1CNC(=O)Cc1c(C)c2c(cc(C)c3c(C)c(C)oc32)oc1=O | · | – | – | – | ·
